Measurements: the supplement of paper PMC10646978
± gives the standard deviation.

Columns and labels:
Conditions in all cases: modulator concentration 10 µM
[1] = system: RAW-Dual (murine macrophage reporter line); experiment: NF-kB reporter (SEAP) activity fold change vs agonist alone; higher = enhanced NF-kB activity
In short: (§1)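 In 384-well plates holding 50 000 RAW-Dual murine macrophage reporter cells per well, compound at 10 μM final was pre-incubated for 1 hour at 37 °C, after which a PRR agonist was added overnight. Supernatant SEAP read with QUANTI-Blue at 620 nm absorbance reported NF-κB, and Lucia luciferase read with QUANTI-Luc luminescence reported IRF. Fold change values come from dividing each reporter signal by the mean of agonist-only control wells on the same plate, averaged over replicate plates with propagated errors.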

[2] = system: RAW-Dual (murine macrophage reporter line); experiment: IRF reporter (Lucia luciferase) activity fold change vs agonist alone; higher = enhanced IRF activity
In short: as §1

[3] = system: RAW-Dual (murine macrophage reporter line); experiment: viability score (confluency relative to resting cells, overnight) (fraction); higher = more viable, active = viable (0.7 or more)
In short: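 RAW-Dual macrophages in 384-well plates were treated overnight with compound at 10 μM final. IncuCyte imaging recorded confluency, and IncuCyte software built two confluency masks across every imaged well. The viability score expresses confluency relative to resting cells and was judged against a cutoff, which a compound met only if both masks exceeded 70% of resting cells.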

[4] = agonist: CpG ODN 1826 0.5 ug/mL

| Compound | NF-kB reporter [1, 4] | NF-kB reporter ([1]; agonist: LPS 0.1 ug/mL) | NF-kB reporter ([1]; agonist: MPLA […]) | IRF reporter ([2]; agonist: 3'3'-cGAMP 10 ug/mL) | IRF reporter ([2]; agonist: LPS 0.1 ug/mL) | IRF reporter ([2]; agonist: MPLA […]) | viability score [3] |
| --- | --- | --- | --- | --- | --- | --- | --- |
| O=S(=O)(NCc1ccccn1)c1cccc(Cl)c1 | 0.918 ± 0.039 | 0.986 ± 0.12 | 1.06 ± 0.057 | 1.02 ± 0.061 | 1.32 ± 0.17 | 1.49 ± 0.46 | 0.986 (active) |
| COc1cc(C=NNC(=O)c2ccc(OC)c(OC)c2)ccc1O | 0.788 ± 0.32 | 0.838 ± 0.098 | 0.831 ± 0.066 | 0.83 ± 0.022 | 0.938 ± 0.15 | 1.15 ± 0.15 | 0.996 (active) |
| Cc1cc(Cl)ccc1OCCCC(=O)NO | 0.745 ± 0.091 | 0.794 ± 0.039 | 1.19 ± 0.028 | 0.234 ± 0.014 | 0.449 ± 0.084 | 0.553 ± 0.12 | 0.986 (active) |
| Nc1nc2ccc(OC(F)(F)F)cc2s1 | 0.955 ± 0.13 | 1.09 ± 0.3 | 1.02 ± 0.059 | 1.07 ± 0.044 | 1.15 ± 0.24 | 0.928 ± 0.14 | 0.965 (active) |
| CCN1CCN(c2nc3c(c(=O)[nH]c(=O)n3C)n2CC(O)COc2cc(C)ccc2C(C)C)CC1 (stereo not drawn) | 1.18 ± 0.067 | 1.08 ± 0.086 | 1.2 ± 0.064 | 1.1 ± 0.061 | 1.38 ± 0.14 | 1.48 ± 0.31 | 0.956 (active) |
| NC(=O)CCC(N)C(=O)O (stereo not drawn) | 1.13 ± 0.32 | 0.935 ± 0.051 | 1.03 ± 0.1 | 0.883 ± 0.049 | 1.1 ± 0.16 | 0.999 ± 0.097 | 0.997 (active) |
| O=C(Cn1c(=O)oc2ccccc21)N1Cc2cncnc2C1 | 0.853 ± 0.24 | 1.04 ± 0.052 | 0.988 ± 0.065 | 0.921 ± 0.042 | 0.991 ± 0.15 | 0.991 ± 0.12 | 0.998 (active) |
| COc1cccc(N2C(=O)CN(Cc3ccccc3)C3CS(=O)(=O)CC32)c1 (stereo not drawn) | 1.43 ± 0.078 | 0.719 ± 0.057 | 1.49 ± 0.093 | 0.322 ± 0.034 | 0.237 ± 0.05 | 0.216 ± 0.075 | 0.832 (active) |
| Cc1ccc(C(=O)NC2CCN(c3ccc4nncn4n3)C2)c(C)c1 (stereo not drawn) | 0.957 ± 0.13 | 1.02 ± 0.081 | 1.15 ± 0.15 | 1.03 ± 0.066 | 0.995 ± 0.18 | 0.935 ± 0.42 | 1 (active) |
| CC(=O)N1CCC(C(=O)NC(Cn2nccn2)c2ccccc2)CC1 (stereo not drawn) | 0.87 ± 0.05 | 1.06 ± 0.09 | 1.05 ± 0.082 | 1.04 ± 0.051 | 1.34 ± 0.25 | 1.56 ± 0.46 | 0.935 (active) |
| COc1ccc(C2NC(=O)C(O)=C2C(C)=O)cc1 (stereo not drawn) | 0.734 ± 0.057 | 0.884 ± 0.11 | 1.09 ± 0.095 | 0.914 ± 0.047 | 1.29 ± 0.085 | 1.41 ± 0.12 | 1.01 (active) |
| C/C(=C(\CCOP(=O)(O)O)SC(=O)c1ccccc1)N(C=O)Cc1cnc(C)nc1N [Prestw-654] | 1.03 ± 0.19 | 1.25 ± 0.15 | 1.1 ± 0.13 | 0.943 ± 0.031 | 1.04 ± 0.15 | 1.28 ± 0.14 | 0.974 (active) |
| NCCCS(=O)(=O)O | 0.883 ± 0.069 | 1 ± 0.072 | 0.98 ± 0.024 | 1.06 ± 0.058 | 0.978 ± 0.039 | 0.891 ± 0.12 | 0.998 (active) |
| CCS(=O)(=O)N1N=C(c2ccc(NS(C)(=O)=O)cc2)CC1c1ccccc1 (stereo not drawn) | 0.947 ± 0.073 | 0.998 ± 0.078 | 1.12 ± 0.12 | 0.963 ± 0.034 | 1.29 ± 0.15 | 1.4 ± 0.23 | 1.02 (active) |
| Cc1cccc(NC(=O)C(=Cc2ccco2)NC(=O)c2ccccc2I)c1 | 1.06 ± 0.087 | 1.06 ± 0.081 | 1.01 ± 0.072 | 0.953 ± 0.076 | 1.15 ± 0.099 | 1.11 ± 0.15 | 1.01 (active) |
| Cc1cc(C(O)CCNC(=O)Nc2ccc(Cl)c(Cl)c2)c(C)o1 (stereo not drawn) | 0.577 ± 0.033 | 0.87 ± 0.075 | 0.791 ± 0.072 | 0.835 ± 0.038 | 0.974 ± 0.22 | 0.863 ± 0.31 | 0.975 (active) |
| COS(=O)(=O)[O-].C[N+]1(C)CCC(=C(c2ccccc2)c2ccccc2)CC1 | 1.35 ± 0.061 | 1.09 ± 0.093 | 1.76 ± 0.32 | 0.849 ± 0.047 | 0.979 ± 0.15 | 0.823 ± 0.18 | 0.958 (active) |
| CCCCCCCCCCCC1=C(O)C(=O)C=C(O)C1=O | 0.901 ± 0.22 | 0.642 ± 0.034 | 0.675 ± 0.045 | 0.566 ± 0.019 | 0.823 ± 0.09 | 0.774 ± 0.086 | 0.167 (inactive) |
| Cc1cc(C)n(-c2ccc(=O)n(CCNS(=O)(=O)c3ccccc3F)n2)n1 | 1.08 ± 0.09 | 1.08 ± 0.086 | 0.937 ± 0.049 | 1.01 ± 0.059 | 1.2 ± 0.081 | 1.13 ± 0.11 | 1 (active) |
| O=c1oc2ccccc2c(O)c1Cc1c(O)c2ccccc2oc1=O | 1.06 ± 0.089 | 0.972 ± 0.061 | 1.03 ± 0.051 | 1.06 ± 0.12 | 0.916 ± 0.048 | 0.844 ± 0.07 | 0.997 (active) |
| S=c1n(CN2CCOCC2)nc(-c2ccccc2Br)n1-c1ccccc1 | 1.08 ± 0.19 | 0.947 ± 0.099 | 0.951 ± 0.073 | 0.884 ± 0.031 | 1.21 ± 0.12 | 1.22 ± 0.17 | 1 (active) |
| CCCCCCC1OCC2(CO)C(C)C=C(C)C1C2C (stereo not drawn) | 0.532 ± 0.075 | 0.697 ± 0.082 | 0.716 ± 0.067 | 1.31 ± 0.075 | 1.05 ± 0.17 | 1.21 ± 0.24 | 0.898 (active) |
| CN(C)c1ccc(O)c2c1C[C@H]1C[C@H]3[C@H](N(C)C)C(O)=C(C(N)=O)C(=O)[C@@]3(O)C(O)=C1C2=O.Cl | 0.96 ± 0.072 | 0.927 ± 0.052 | 0.959 ± 0.03 | 1.36 ± 0.37 | 1.04 ± 0.14 | 1.09 ± 0.17 | 0.999 (active) |
| Cc1ncn(CCNC(=O)Nc2ccc(OC(F)(F)F)cc2)c(=O)c1C | 1.14 ± 0.077 | 1.08 ± 0.088 | 1.01 ± 0.061 | 0.901 ± 0.035 | 1.06 ± 0.05 | 1.11 ± 0.25 | 0.998 (active) |
